Assay results from PubChem BioAssay.

Tests used:
[1] = test system: Human papillomavirus type 1a protein E7 (residues 44-93); test: small molecules binding HPV E7 44-93 – biochemical, small-molecule microarray, residues 44-93, 635 nm fluorescence, primary screen (AID 1108); details: fluorescence 635 nm, higher = more signal;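 also: E7 fragment applied at 1 µg/mL in TBST for 1 h at 4 C; score combines spot fluorescence with its signal to noise ratio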
[2] = hepatitis C replication reporter changes, two-sided – Huh7 cells, luciferase reporter, HCV replication inhibitor project, primary screen (AID 1109); details: Huh7 HCV replicon luciferase reporter, 48 h; higher = more signal;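 also: huh7 hepatoma cells harbouring a luciferase neomycin HCV replicon reporter; luciferase luminescence as measure of HCV replicon replication; test concentration not given here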
[3] = target: Left-right determination factor 2 (Homo sapiens) (UniProt O00292); test: small molecules binding LEFTY2 protein – biochemical, small-molecule microarray, 635 nm fluorescence scan, primary screen (AID 1110); details: higher = more signal
Left-right determination factor 2 (Homo sapiens), sequence (O00292 whole entry, looked up): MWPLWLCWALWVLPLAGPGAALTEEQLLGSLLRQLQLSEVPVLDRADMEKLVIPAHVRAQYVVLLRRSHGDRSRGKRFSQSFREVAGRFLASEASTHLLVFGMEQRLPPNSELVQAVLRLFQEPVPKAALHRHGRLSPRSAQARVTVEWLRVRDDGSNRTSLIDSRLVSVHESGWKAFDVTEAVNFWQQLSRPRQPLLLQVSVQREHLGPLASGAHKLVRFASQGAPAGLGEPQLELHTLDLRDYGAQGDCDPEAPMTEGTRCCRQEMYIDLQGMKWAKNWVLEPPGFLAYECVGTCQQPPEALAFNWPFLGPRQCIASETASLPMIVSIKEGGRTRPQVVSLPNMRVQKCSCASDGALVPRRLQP

[4] = target: Calmodulin-1 (Homo sapiens) (UniProt P0DP23); test: small molecules binding calmodulin-1 with EGTA – biochemical, small-molecule microarray, Cy5-labelled CALM1, profiling panel (AID 1111); details: Cy5-CALM1 binding fluorescence, higher = more signal;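 also: labelled calmodulin applied in Tris saline Tween buffer holding calcium plus EGTA and DTT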
[5] = target: Calmodulin-1 (Homo sapiens) (UniProt P0DP23); test: small molecules binding Ca-loaded calmodulin-1 – biochemical, small-molecule microarray, Cy5-labelled CALM1, plus calcium, artefact control for SMM control-protein annotation, profiling panel (AID 1112); details: Cy5-CALM1 binding fluorescence, higher = more signal;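 also: score merges spot fluorescence with signal to noise from triplicate slides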
[6] = probe aWnt5a binding to arrayed compounds – biochemical, biotinylated probe, 635/667 nm fluorescence, primary screen (AID 1113); details: small-molecule microarray, higher = more signal;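 also: score merges 667 nm fluorescence intensity with signal-to-noise per printed feature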
[7] = probe aShh binding to arrayed compounds – biochemical, biotinylated probe, 635/667 nm fluorescence, primary screen (AID 1114); details: small-molecule microarray, higher = more signal;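 also: probe is biotin-labelled aShh protein from a stem cell growth factor screen; measures binding of labelled protein to compounds printed on the slide; score merges feature fluorescence at 667 nm with signal-to-noise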
[8] = probe aNog binding to arrayed compounds – biochemical, biotinylated probe, 635/667 nm fluorescence, primary screen (AID 1115); details: small-molecule microarray, higher = more signal;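 also: probe is biotinylated aNog protein used at 0.15 µg/mL for 1 h at 4 C; z-score combines 667 nm fluorescence of each spot with its signal to noise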
[9] = target: Torsin-1A-interacting protein 1 (Homo sapiens) (UniProt Q5JTV8); test: compound microarray binding of lysate hLAP1 – cell lysate, small-molecule microarray, COS7 lysate, 635/667 nm fluorescence, primary screen (AID 1116); details: 635 nm fluorescence, higher = more signal
Torsin-1A-interacting protein 1 (Homo sapiens), sequence (Q5JTV8 whole entry, looked up): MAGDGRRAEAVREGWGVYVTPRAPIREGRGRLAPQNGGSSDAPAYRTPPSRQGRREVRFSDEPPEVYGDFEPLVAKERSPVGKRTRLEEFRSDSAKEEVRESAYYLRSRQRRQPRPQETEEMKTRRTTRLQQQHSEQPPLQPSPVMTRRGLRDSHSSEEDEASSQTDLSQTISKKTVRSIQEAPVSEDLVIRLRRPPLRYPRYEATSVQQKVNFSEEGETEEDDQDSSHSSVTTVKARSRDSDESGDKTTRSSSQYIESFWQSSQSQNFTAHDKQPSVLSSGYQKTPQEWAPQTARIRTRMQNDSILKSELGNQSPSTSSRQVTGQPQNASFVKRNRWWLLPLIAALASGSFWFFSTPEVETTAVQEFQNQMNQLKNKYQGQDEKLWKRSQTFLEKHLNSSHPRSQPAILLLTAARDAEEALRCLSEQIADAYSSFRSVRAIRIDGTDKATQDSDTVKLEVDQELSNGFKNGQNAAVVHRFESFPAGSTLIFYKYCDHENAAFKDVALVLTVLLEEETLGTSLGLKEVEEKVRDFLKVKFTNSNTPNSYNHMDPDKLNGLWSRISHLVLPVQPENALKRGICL

[10] = target: Alpha-bungarotoxin (Bungarus multicinctus) (UniProt P60615); test: compounds binding labelled alpha-BTX control protein – biochemical, small-molecule microarray, Alexa647 label, 635/667 nm fluorescence, artefact control for SMM control protein annotation, profiling panel (AID 1117); details: alpha-BTX-A647 binding fluorescence, higher = more signal
Alpha-bungarotoxin (Bungarus multicinctus), sequence (P60615 whole entry, looked up): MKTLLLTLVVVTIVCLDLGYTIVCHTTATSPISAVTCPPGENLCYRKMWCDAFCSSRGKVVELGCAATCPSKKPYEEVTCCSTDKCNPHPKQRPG

Row | Compound | composite z-score [1] | z-score [2] | composite z-score [3] | composite z-score [4] | composite z-score [5] | composite z-score [6] | composite z-score [7] | composite z-score [8] | composite z-score [9] | composite z-score [10]
1 | COC(=O)[C@@]1(Cc2ccc(F)cc2)[C@H]2c3cc(C(=O)N(C)C)n(CCF)c3C[C@H]2CN1C(=O)c1ccccc1 | -0.999 | -1.38 | -0.0571 | 0.838 | 0.55 | 0.0657 | 0.337 | 0.787 | 0.163 | 0.3
2 | CCCCN1CC=CC23O[C@@H]4/C=C\CCCOC(=O)C4[C@H]2C(=O)N(CCCCCCO)[C@@H]3C1=O (stereo not given in full) | 0.528 | 0.284 | -1.53 | -1.12 | -0.439 | -0.152 | 0.0639 | -0.346 | 3.21 | -1.09
3 | COc1ccc([Si](C)(C)[C@@H]2[C@@H](CC(=O)N3Cc4ccccc4C[C@H]3CO)O[C@]3(C(=O)N(Cc4ccc(I)cc4)c4ccccc43)[C@H]2C)cc1 | 1.3 | -3.76 | 0.878 | 0.186 | 0.426 | -0.0472 | -0.304 | -0.503 | 0.224 | 0.308
4 | COCCOC(=O)N1C(=O)[C@@]2(c3cc(C#CCNC(N)=O)ccc31)[C@H](c1ccccc1OCCO)N1[C@H](c3ccccc3)[C@H](c3ccccc3)OC(=O)[C@H]1[C@@H]2C(=O)N1CCCCCCC1 | 0.6 | -1.84 | 0.621 | 1.47 | 0.716 | 0.14 | 0.31 | -0.499 | 1.02 | 1.68
5 | O=C1NC(=O)C2C1C=CC(C(O)c1ccc(F)cc1)N2Nc1ccc(Cl)cc1Cl (stereo not given) | 0.379 | -0.659 | -0.752 | 0.805 | 1 | -0.0403 | 0.867 | 0.993 | 0.68 | 0.712
6 | O=C1O[C@@H](c2ccccc2)[C@@H](c2ccccc2)N2[C@@H](c3ccc(OCCO)cc3)[C@]3(C(=O)Nc4ccc(C#CC5=CCCCC5)cc43)[C@@H](C(=O)Nc3nc4ccccc4s3)[C@H]12 | 0.597 | -1.88 | -0.005 | 0.516 | -0.188 | 0.0243 | -0.708 | 0.704 | 0.0065 | 0.4
7 | C[C@]1(C(=O)NCC(F)(F)F)c2ccccc2C(=O)N(Cc2cc(C(F)(F)F)cc(C(F)(F)F)c2)[C@H]1c1ccc(CO)cc1 | 0.454 | -0.1 | -0.544 | -0.136 | 0.331 | -0.0346 | -0.0146 | 0.231 | 0.173 | 0.342
8 | CO[C@H]1O[C@H](CO)[C@@H](OC(=O)Nc2cccc(F)c2)[C@H](OC(=O)Nc2ccc3c(c2)OCO3)[C@@H]1OC(=O)Nc1ccc2c(c1)OCO2 | 1.5 | -1.14 | -0.0699 | 0.911 | -1.04 | 0.0186 | 0.214 | 0.724 | 1.46 | 1.02
9 | O=C1O[C@H](c2ccccc2)[C@H](c2ccccc2)N2[C@H]1[C@@H](C(=O)N1CCCCCCC1)[C@]1(C(=O)Nc3ccc(C#CCCO)cc31)[C@H]2c1ccc(O)cc1 | 1.52 | -0.637 | 1.69 | 3.02 | 1.75 | 1.62 | 2.01 | 0.939 | 5.54 | 4.23
10 | CCCCCCc1nc(Cc2cc(OC)c(OC)c(OC)c2)c(C)c2c1[Si](C(C)C)(C(C)C)OC2 | 0.495 | -0.715 | 0.0746 | -0.0235 | -0.128 | -0.0721 | 0.14 | -0.0587 | 0.18 | -0.101
11 | COC(=O)[C@]1(Cc2ccccc2N=[N+]=[N-])N=C(c2ccc(OCCCO)cc2)O[C@@H]1c1ccccc1CN=[N+]=[N-] | 1.37 | -3.42 | 0.112 | 0.149 | -0.529 | -0.148 | -0.0324 | 1.14 | 1.3 | 0.874
12 | CC(C)(C)OC(=O)CC[C@@]1(C(N)=O)N=C(c2ccc(OCCCO)cc2)O[C@@H]1c1ccccc1CN=[N+]=[N-] | 1.35 | 0.0506 | -0.0243 | 2.47 | 1.9 | 0.188 | 0.553 | 1.52 | 1.48 | 2.58
13 | C=CCNC(=O)[C@H]1[C@@H]2C(=O)O[C@@H](c3ccccc3)[C@@H](c3ccccc3)N2[C@@H](c2ccc(O)cc2)[C@]12C(=O)Nc1ccc(C#CCC(C(=O)OC)C(=O)OC)cc12 | -0.952 | -0.174 | -0.243 | -0.416 | -0.401 | -0.0495 | 0.171 | -0.302 | 0.49 | 0.0559
14 | COc1ccc(NN2C(C(O)c3ccc(F)cc3)C=CC3C(=O)N(C4CCCCC4)C(=O)C32)cc1 (stereo not given) | 1.44 | -0.502 | 0.14 | 1.08 | 0.722 | 0.0919 | 0.108 | 1.03 | 0.297 | 1.37
15 | CC(C)N1CC=CC23O[C@@H]4/C=C\CCCOC(=O)C4[C@H]2C(=O)N(C(C)CO)[C@@H]3C1=O (stereo not given in full) | -0.7 | 0.314 | -0.794 | -0.814 | -0.242 | -0.308 | -0.167 | -0.356 | -0.401 | -0.393
16 | CCOC(=O)C[C@H]1[C@H](OC(=O)c2ccc(-c3ccccc3)cc2)[C@@H](NC(=O)c2ccc(-c3ccccc3)cc2)c2cc(OCCCO)ccc2N1C(=O)c1ccccc1 | 1.01 | -1.22 | 0.71 | 1.1 | 0.912 | -0.0721 | 0.0278 | 0.412 | 0.322 | 1.14
17 | CN1C(=O)C2C=CC(C(O)c3cccs3)N(N(c3ccccc3)c3ccccc3)C2C1=O (stereo not given) | 1.28 | 0.053 | -0.632 | 1.07 | 0.831 | 0.143 | 0.131 | -0.267 | 0.713 | 1.79
18 | CC(C)C[C@@H]1NC(=O)[C@@H]2C[C@H](C(=O)NCCCCCCNC(=O)CS)[C@H](c3ccc(O)cc3)N2C1=O | 1.48 | 0.388 | 0.734 | 1.06 | 0.152 | -0.0495 | -0.0211 | 0.693 | 0.469 | 1.76
19 | C=C(COC)C(=O)CC[C@H](OC(C)=O)c1ccccc1OCCO | 0.0337 | -1.94 | -0.0181 | -0.714 | -1.1 | -0.15 | -0.223 | -0.397 | 1.59 | -0.15
